# Values joined by “and” are separate entries in the source; they are usually repeats but may differ in a detail not shown here. Equal entries are not always repeated. Out of some 290,000 compounds screened, about 27,000 (9.3%) were called active. This excerpt belongs to a sample that is enriched for actives. A number with no mark means an inactive call. Rule as the data show it: active = inhibition mostly above about 28% (no sharp cut-off); inactive = mostly below about 43%.
# Assay: A qHTS for Small Molecule Inhibitors of Shiga Toxin; also: 0% is about no effect
# Details: Vero cells, Shiga toxin protein synthesis inhibition reporter; at 38.7 µM, active compounds read high
row,SMILES,inhibition
1,CC(C)NS(=O)(=O)c1ccc(OCC(=O)Nc2ccc3c(c2)OCCO3)cc1,-9.12%
2,CCCn1nc(NS(=O)(=O)c2ccc(F)cc2)c2cc3ccccc3nc21,-7.87%
3,CC(C)CNS(=O)(=O)c1ccc(OCC(=O)Nc2ccc3c(c2)OCO3)c(Cl)c1,-2.63%
4,CCCCOC(=O)Nc1nnc(CC(=O)NCc2ccccc2)s1,-13.9%
5,NS(=O)(=O)c1ccc(NC(=O)COC(=O)c2cc3ccccc3oc2=O)cc1,16.5%
6,Cc1cc(C)nc(NC(=O)C(C)N2C(=O)c3ccccc3C2=O)n1 (centres undefined),-5.77%
7,CC[C@H](C)[C@H](NC(=O)[C@@H](N)CCC(=O)O)C(=O)N[C@@H](CC(C)C)C(=O)N[C@@H](CC(=O)O)C(=O)N[C@H](C(=O)N1CCC[C@H]1C(=O)N[C@@H](CO)C(=O)N[C@H](C(=O)O)[C@@H](C)O)C(C)C,-4.46%
8,Cc1cccc(C(=O)Nc2ccccc2-c2nnn(CC(=O)Nc3ccc4c(c3)OCCO4)n2)c1,-7.74%
9,O=C(O)C1CC=CCC1C(=O)Nc1ccccc1C(=O)N1CCN(c2ccccc2)CC1 (centres undefined),-42.2%
10,COc1ccccc1-c1cnn2c(N3CCOCC3)cc(C)nc12,87.6% (active)
11,COc1ccc(C(=O)CCC(=O)Nc2ccc(Cl)cc2)cc1,-6.22%
12,CN(C)c1nc(-c2cccnc2)nc(-c2ccc(Cl)cc2)c1C#N,-6.6%
13,COc1ccc(C2CC(c3ccc([N+](=O)[O-])cc3)=NN2C(C)=O)cc1 (centres undefined),37.4% (active)
14,OC(CNCC1CCCO1)Cn1c2ccc(Br)cc2c2cc(Br)ccc21 (centres undefined),-17.6%
15,CCCCOP(=O)(c1ccc(N(C)C)cc1)C(O)c1cc(OC)ccc1OC (centres undefined),-2.17%
16,COc1cc2c(cc1OC)CN(CC(=O)Nc1ccc(F)cc1)CC2,-6.84%
17,CCO[C@@H]1OC(C(=O)NCc2nc3ccccc3[nH]2)=C[C@H](C2CCCCC2)[C@H]1CCCO,-8.66%
18,Oc1ccc(/C=N/Nc2nc(-c3ccccc3F)nc3ccccc23)c(O)c1,16%
19,COc1ccc(C(=O)N(C)CC(O)c2ccccc2)cc1OC1CCN(C(C)=O)CC1 (centres undefined),-21%
20,CN(c1ccccc1)S(=O)(=O)c1ccc2[nH]c(=O)[nH]c2c1,21.5%
21,Cc1noc(C)c1COc1cccc(C(=O)Nc2cccnc2)c1,-6.89%
22,CCNc1nc(-c2cc3ccccc3o2)cs1,83.5% (active)
23,O=C(O)c1ccccc1-c1ccccc1C(=O)NCCc1ccccc1,23.5%
24,COc1cc(SC)ccc1C(=O)Nc1nc(C)cs1,-19.5%
25,COc1ccc(OC)c(CCNC(=O)CCn2ccc3cc(S(=O)(=O)N4CCCC4)ccc32)c1,1.48%
26,Cc1cccc(-n2c(C)nc3cc(C(=O)N4CCC5(CC4)OCCO5)ccc32)c1,13.6%

row,SMILES,inhibition
1,COCCNC(=S)N(CCc1c(C)[nH]c2ccc(C)cc12)Cc1cccnc1,3.9%
2,CCOC(=O)C1CCN(c2ccc(C(=O)O)cc2[N+](=O)[O-])CC1,-7.98%
3,COc1ccc(CCOC(=O)CNC(=O)c2ccc(Cl)cc2Cl)cc1,7.31%
4,COc1ccc(CCn2c(=N)c(C(=O)NCC3CCCO3)cc3c(=O)n4cccc(C)c4nc32)cc1OC (centres undefined),2.54%
5,CC1CCN(C2=NC(=O)/C(=C/c3cn[nH]c3-c3ccccc3)S2)CC1,-0.314%
6,COc1ccccc1N(C)C(=O)c1cc(S(=O)(=O)N2CCc3ccccc32)cn1C,8.5%
7,CC1CCN(C(=O)c2ccc3c(=O)n4c(nc3c2)CCCCC4)CC1,19.9%
8,O=C(NCCO)C(=O)NCC(c1ccc2c(c1)OCO2)N1CCN(c2ccc(F)cc2)CC1 (centres undefined),17.7%
9,COc1cc(OC)c(OC)cc1CN1CCN(C(=O)c2cccc3ccccc23)CC1,-8.18%
10,COc1ccc(CNC(=O)c2cc(=O)c3c(C)cc(C)cc3o2)cc1,-1.33%
11,CCOc1cc2[nH]c(=S)n(Cc3ccc(C(=O)N4CCN(C)CC4)cc3)c(=O)c2cc1OCC,6.6%
12,O=C(OCC(=O)N1CCCC1)c1ccco1,24.9%
13,Cc1ccc(SCC(CC(C)C)N2CCN(CCc3ccccc3)CCC2=O)cc1 (centres undefined),64.5% (active)
14,Cc1ccc(NC(=O)C2CC2c2ccccc2)cc1 (centres undefined),32% (active)
15,NS(=O)(=O)c1ccc(NC(=S)NNC(=O)c2cccs2)cc1,107% (active)
16,S=C(NCCc1ccccc1)Nc1ccccc1,57.4% (active)
17,O=C(O)CCCN1C(=O)C2C3c4ccccc4C(c4ccccc43)[C@@H]2C1=O (some centres undefined),-10.8%
18,COC(=O)C1=CN(Cc2ccc(OC)cc2)C=C(C(=O)OC)C1c1ccc(O)c(OC)c1,-14.4%
19,N=C1C(c2nc3ccccc3s2)=C(O)CN1NC(=O)c1ccc([N+](=O)[O-])cc1,49.3% (active)
20,COC(=O)C1(C)NC(c2ccc(C)cc2)C2C(=O)N(c3ccc(F)cc3)C(=O)C21 (centres undefined),-13.6%
21,Clc1ccc(-c2nnc(SCc3nc4ccccc4s3)o2)cc1,61.6% (active)
22,CN(Cc1ccccc1)C(=O)CSc1nc2ccccc2[nH]1,70.2% (active)
23,Cc1cc(OC(C)C(=O)Nc2ccc(S(=O)(=O)Nc3onc(C)c3C)cc2)cc(C)c1Cl (centres undefined),-8.09%
24,O=S(=O)(Nc1ccc2cn[nH]c2c1)c1ccccc1,24%
25,Nc1ccc(-c2sc(N)nc2-c2ccccc2)cc1,-12.4%
26,Fc1ccc(-c2ccc(NCCN3CCOCC3)nn2)cc1,51.7% (active)

row,SMILES,inhibition
1,CN(C)c1ccc(/C=N/NC(=O)C(O)c2ccc(Br)cc2)cc1 (centres undefined),20.6%
2,Cc1nn(-c2ccccc2)c(C)c1NC(=O)CCl,16.7%
3,N=c1oc2ccccc2cc1C(=O)NCc1ccccc1,52.2% (active)
4,Cc1cc(=O)oc2c1ccc1ccccc12,17.1%
5,Cc1cccn2cc(-c3cccc(S(=O)(=O)N4CCCCC4)c3)nc12,15.3%
6,Cc1cccc(NC(=O)c2ccc3nsnc3c2)c1C,80% (active)
7,O=C(O)c1[nH]c2ccccc2c1C(c1cccc(O)c1)c1c(C(=O)O)[nH]c2ccccc12,-5.15%
8,Cc1cccc(N(C(=O)c2sc(C)nc2C)C(C(=O)NCC2CCCO2)c2ccccc2)c1 (centres undefined),-10.3%
9,COc1cccc(CNC(=O)Cc2csc(Nc3nc(=S)[nH]c4ccccc34)n2)c1,1.99%
10,CCOC(=O)c1c(NC(=O)c2ccc(S(=O)(=O)N(C)CC3CCCO3)cc2)sc2c1CC(C)(C)NC2(C)C (centres undefined),-9.62%
11,CCNS(=O)(=O)c1ccc(NC(=O)c2cncc(Br)c2)cc1,-9.77%
12,CC(=O)Oc1cccc(N2C(=O)C3CC=C(Cl)CC3C2=O)c1 (centres undefined),-2.36%
13,CC[C@H](C)[C@H](NC(=O)[C@H](Cc1ccc(O)cc1)NC(=O)[C@@H](NC(=O)[C@H](CCCN=C(N)N)NC(=O)[C@@H](N)CC(=O)O)C(C)C)C(=O)N[C@@H](Cc1cnc[nH]1)C(=O)N1CCC[C@H]1C(=O)N[C@@H](Cc1ccccc1)C(=O)O,15%
14,COC(=O)c1cnc(Nc2cc(C)ccc2OC)c2ccccc12,-8.41%
15,O=C(O)CCCc1ccccc1,-13.8% and 15.3%
16,Cc1ccc(C(=O)NNC(=O)c2cc3cc4ccccc4nc3s2)cc1,-14.9%
17,CCc1nc2nc(C)c(NS(=O)(=O)c3ccc4c(c3)CCCC4)c(=O)n2[nH]1,-6.5%
18,O=C(Nc1ccccc1)c1ccc2c(c1)OCO2,58.7% (active)
19,CN(C)CCNC(=O)c1[nH]nc2c1CCc1ccccc1-2,35.7%
20,Cc1ccc(C(=O)/C=C/Nc2ccc(S(=O)(=O)Nc3onc(C)c3C)cc2)cc1,67.9% (active)
21,O=C(NCc1ccccn1)c1cc2ccccc2oc1=O,72.4% (active)
22,O=C(c1ccc(Cl)cc1)n1cnc2ccccc21,-4.02%
23,COC(=O)Cn1cnc2scc(-c3ccc(C)c(C)c3)c2c1=O,-16.4%
24,O=C(NCCCN1CCCCC1)C1CCCN(c2ncnc3c2nc2n3CCCCC2)C1 (centres undefined),4.24%
25,C=CCc1c(C)nc2cc(-c3ccccc3)[nH]n2c1=O,45.5% (active)
26,CCCCCNC(=O)C1c2ccccc2Oc2ccccc21,-12.3%

row,SMILES,inhibition
1,O=c1c(-c2ccccc2)coc2c(CN3CCOCC3)c(O)ccc12,7.81%
2,Cc1[nH][nH]c(=O)c1C(c1ccc2c(c1)OCO2)c1c(C)[nH][nH]c1=O,-5.46%
3,COc1cc(C2/C(=C(\O)c3ccc4c(c3)CC(C)O4)C(=O)C(=O)N2c2nnc(C)s2)cc(OC)c1OC (centres undefined),-6.77%
4,CC(=O)Nc1ccc(N2C(=O)C3C4C=CC(CC4)C3C2=O)cc1 (centres undefined),11.7%
5,COc1ccc(CN(C)C(=O)Cc2c[nH]c3ccccc23)c(OC)c1OC,-4.06%
6,C=CCc1cc(S(=O)(=O)c2ccc(O)c(CC=C)c2)ccc1O,-18%
7,O=C(Nc1ccc(F)cc1)C(=O)c1cn(CC(=O)N2CCOCC2)c2ccccc12,15.3%
8,COCCNC(=O)c1ccc(N2CCC3(CC2)OCCO3)c([N+](=O)[O-])c1,7.01%
9,N#CC1=C(N)Oc2c(c(=O)oc3ccccc23)C1c1ccccc1OC(=O)c1cccs1 (centres undefined),-8.1%
10,O=C(Nc1ccc(-c2cscn2)cc1)C1CCCN(Cc2ccc(CO)o2)C1 (centres undefined),7.25%
11,CCc1cc(C(N)=O)c(NC(=O)c2ccc(OC)cc2)s1,33.1% (active)
12,O=C(NC1CCCCC1)C1CCC(CNS(=O)(=O)c2ccccc2)CC1 (centres undefined),2.14%
13,O=C1c2ccccc2C(=O)N1CCOc1ccc(F)cc1,90.8% (active)
14,O=C1CCN(CCCc2ccccc2)CCN1CCO,-7.2%
15,COC(=O)CSc1nnc(-c2cccnc2)o1,8.44%
16,Cc1ccc(C(=O)Nc2ccc(C)c(S(=O)(=O)N(C)C)c2)s1,64.1% (active)
17,C/C(N)=C(/C#N)C(=O)COC(=O)c1cc(-c2cccc(Br)c2)nc2ccccc12,5.3%
18,O=C(CN1C(=O)c2cccnc2Oc2ccc(Cl)cc21)NCCc1ccccc1,3.75%
19,Cc1cc(C)c2nc(N(CCN(C)C)C(=O)/C=C/c3cccs3)sc2c1,2.24%
20,Cc1ccc(N2C(=O)CC(NCc3ccc4c(c3)OCO4)C2=O)cc1Cl (centres undefined),110% (active)
21,CCOc1ccc(NC(=S)N2CCCCCC2)cc1,29.7%
22,Cc1cc(C)nc(Nc2ncn[nH]2)n1,-5.43%
23,COc1ccc2ccccc2c1/C=N/NC(=O)c1cc(C)[nH]n1,7.72%
24,COCCNC(=O)C1CCN(C(=O)C2CC(=O)N(c3ccc(C)cc3)C2)CC1 (centres undefined),-14.7%
25,COCc1cc(C)n(CC(=O)NCC2CCCO2)c(=O)c1C#N (centres undefined),-20.7%
26,CN1CCN(C(=O)c2cnn(-c3ccccc3)c2NC(=O)c2ccc([N+](=O)[O-])cc2)CC1,-12.4%

# From PubChem BioAssay AID2315 (National Center for Advancing Translational Sciences (NCATS), 2010)
